Inconclusive results are not listed. Calls of active or inactive are those of the source. The calls were made as follows: active = hit-call score of the fitted dose curve at least 0.9, where 1 is the maximum; inconclusive = response in the unintended direction; inactive = score below 0.9.
Target: Cellular tumor antigen p53 (Homo sapiens) (UniProt P04637)
Sequence (P04637 whole entry, looked up): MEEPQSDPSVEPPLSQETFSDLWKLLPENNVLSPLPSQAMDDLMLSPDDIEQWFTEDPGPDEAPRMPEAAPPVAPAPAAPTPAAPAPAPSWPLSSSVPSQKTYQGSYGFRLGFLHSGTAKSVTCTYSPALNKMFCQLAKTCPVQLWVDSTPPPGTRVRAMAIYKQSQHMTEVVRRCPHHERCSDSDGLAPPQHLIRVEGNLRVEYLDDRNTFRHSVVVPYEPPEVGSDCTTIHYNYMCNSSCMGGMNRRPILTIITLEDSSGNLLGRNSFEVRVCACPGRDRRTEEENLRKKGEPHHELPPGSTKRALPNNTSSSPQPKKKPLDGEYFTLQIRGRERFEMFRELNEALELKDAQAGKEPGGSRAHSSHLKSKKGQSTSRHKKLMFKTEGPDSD
Assay: TOX21_p53_BLA_p3_ratio: Tox21 HCT-116 p53 Agonism Beta-lactamase Assay, Ratio, Phase 3 (AID 2283596)
Method in brief: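 HCT116 p53-bla cells (4000/well) given compound in DMSO (217-fold dilution) after 5 h, incubated 16 h at 37C. CCF4-AM substrate 2 h at room temperature; 460/530 nm emission ratio, gain fitted against DMSO.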
For OC[C@@H](O)[C@H](O)[C@@H](O)[C@@H](O)CO, the outcome was “inactive”.
For CCCCN(CCO)CCO, the outcome was “inactive”.
With CN(C)c1ccc(C=O)cc1 the outcome was “inactive”.
In the case of N=C1N=C(N)c2ccccc21, the AC50 is reported as 27.3 µM (active).
With CCCCCCCCCCCCN1CCOCC1 the outcome was “inactive”.
For CC(C)CCOC(=O)CC(C)C, the outcome was “inactive”.
With CCCCCCCCCO the outcome was “inactive”.
With CC(=O)OC(C)(C)C1CC=C(C)CC1 (stereo unspecified) the outcome was “inactive”.
In the case of CC(C)COC(=O)c1ccccc1O, the outcome is reported as “inactive”.
With C=C/C(C)=C/C/C=C(\C)CCC=C(C)C the outcome was “inactive”.
In the case of CCOC(=O)C(=O)OCC, the outcome is reported as “inactive”.
For CCCCN(CCCC)CCCCCCN(CCCC)CCCC, the outcome was “inactive”.
For CCCCCc1cccc(=O)o1, the outcome was “inactive”.
In the case of C=C(C)C(=O)OCCN(C)C, the outcome is reported as “inactive”.
With CCOc1ccc(NC(C)=O)cc1 the outcome was “inactive”.

Test system: not listed separately
Assay: TOX21_p53_BLA_p4_viability: Viability Assessment in the Tox21 HCT-116 p53 Agonism Beta-lactamase Assay, Phase 4 (AID 2283597);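 also: hits lower the luminescence signal meaning cytotoxicity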
Method in brief: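 HCT-116 p53-bla cells, 4000/well, dosed after 5 h attachment and incubated 16 h at 37 °C, 5% CO2. Viability from CellTiter-Glo ATP luminescence after 30 min at room temperature, taken after the beta-lactamase read; loss of signal indicates cytotoxicity.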
In the case of [Cu+], the outcome is reported as “inactive”.
With OC[C@@H](O)[C@H](O)[C@@H](O)[C@@H](O)CO the outcome was “inactive”.
With c1coc(CNc2ncnc3nc[nH]c23)c1 the outcome was “inactive”.
With Cc1cccc(O)c1 the outcome was “inactive”.
For O=S1(=O)CC=CC1, the outcome was “inactive”.
In the case of CCCCCCCCCO, the outcome is reported as “inactive”.
For CCc1cccc(O)c1, the outcome was “inactive”.
For CCOC(=O)COC(=O)c1ccccc1C(=O)OCC, the outcome was “inactive”.
For CCCCCCCCCCCCOCCOS(=O)(=O)O, the AC50 was 60.4 µM (active).
With CCCCCc1cccc(=O)o1 the outcome was “inactive”.
For CC(C)Cc1ccccc1, the outcome was “inactive”.
In the case of O=S(=O)(O)CCCN1CCOCC1, the outcome is reported as “inactive”.
In the case of CCOc1ccc(NC(C)=O)cc1, the outcome is reported as “inactive”.
In the case of CCCCOCCOCCOCCO, the outcome is reported as “inactive”.
For C=CCCCCCCCCC(=O)OCC, the outcome was “inactive”.
With C=C(C)CCCC(C)CCO (stereo unspecified) the outcome was “inactive”.
With CN(C)C the outcome was “inactive”.

Target: Cellular tumor antigen p53 (Homo sapiens) (UniProt P04637)
Assay: TOX21_p53_BLA_p5_ratio: Tox21 HCT-116 p53 Agonism Beta-lactamase Assay, Ratio, Phase 5 (AID 2283599)
Method in brief: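 HCT-116 p53-bla cells (4000/well) plated 5 h, dosed with compound (217-fold DMSO dilution) for 16 h at 37 C; CCF4-AM substrate 2 h at room temperature. Activity is the 460/530 nm emission ratio (405 nm excitation), fitted in gain-of-signal direction versus DMSO.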
In the case of S=c1[nH][nH]c(=S)s1, the outcome is reported as “inactive”.
For OC[C@@H](O)[C@H](O)[C@@H](O)[C@@H](O)CO, the outcome was “inactive”.
For C=CCOCC(O)CO (stereo unspecified), the outcome was “inactive”.
With c1coc(CNc2ncnc3nc[nH]c23)c1 the outcome was “inactive”.
For Cc1cccc(O)c1, the outcome was “inactive”.
For N=C1N=C(N)c2ccccc21, the AC50 was 13.3 µM (active).
For CC/C=C\CCOC(=O)C(C)C, the outcome was “inactive”.
With O=S1(=O)CC=CC1 the outcome was “inactive”.
For CCCCCCCCCCCCN1CCOCC1, the outcome was “inactive”.
For CC(C)CCOC(=O)CC(C)C, the outcome was “inactive”.
For CCCCCCC(O)CCOC(C)=O (stereo unspecified), the outcome was “inactive”.
In the case of CC(=O)OC(C)(C)C1CC=C(C)CC1 (stereo unspecified), the outcome is reported as “inactive”.
For CC(C)COC(=O)c1ccccc1O, the outcome was “inactive”.
For Cc1ccc(C(C)(C)O)cc1, the outcome was “inactive”.
For CCc1cccc(O)c1, the outcome was “inactive”.
For CCOC(=O)COC(=O)c1ccccc1C(=O)OCC, the outcome was “inactive”.
For CCCCCCOC(C)=O, the outcome was “inactive”.
With CCOC(=O)C(=O)OCC the outcome was “inactive”.
In the case of CCCCCCCCCCCCOCCOS(=O)(=O)O, the outcome is reported as “inactive”.
For CCCCN(CCCC)CCCCCCN(CCCC)CCCC, the outcome was “inactive”.
With CCCCCc1cccc(=O)o1 the outcome was “inactive”.
For CC(C)Cc1ccccc1, the outcome was “inactive”.
For O=S(=O)(O)CCCN1CCOCC1, the outcome was “inactive”.
For CCOc1ccc(NC(C)=O)cc1, the outcome was “inactive”.
In the case of CC/C=C\C#N, the outcome is reported as “inactive”.
With CCCCOCCOCCOCCO the outcome was “inactive”.
In the case of C=CCCCCCCCCC(=O)OCC, the outcome is reported as “inactive”.
For C=C(C)CCCC(C)CCO (stereo unspecified), the outcome was “inactive”.
In the case of CN(C)C, the outcome is reported as “inactive”.

Source: PubChem BioAssay (EPA / NIEHS)
